Results as given in PubChem BioAssay AID1159580 (chemical genetic matrix, 2015).
Out of some 5,500 compounds screened, about 2,000 (36%) were called active. Another 18% or so got no clear call; they are omitted. No stated cut-off is given here; in the data, active means normalized growth mostly below about 0.91 (no sharp cut-off); inconclusive means no clear call, values can overlap the other calls; inactive means mostly above about 0.92. Some of the results follow.

Assay: chemical genetic growth profiling, strain panel (AID 1159580);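 further: tested at 20 µM; growth read once vehicle control cultures reached saturation at 30 °C; 1 = growth at the plate median or of vehicle wells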
Details: growth OD

Measured: normalized growth

Nc1ccc(N=Nc2ccccc2)c(N)n1
inactive: S. cerevisiae deletion strains, locus YJR075W, strain HOC1, stronger effect = lower value 0.991 | S. cerevisiae deletion strains, locus YKL009W, strain mrt4, stronger effect = lower value 0.933 | S. cerevisiae deletion strains, locus YKL068W, stronger effect = lower value 1.02 | S. cerevisiae deletion strains, locus YKL085W, strain MDH1 (second series), stronger effect = lower value 1.01 | S. cerevisiae deletion strains, locus YKL085W, strain MDH1, stronger effect = lower value 1.01 | S. cerevisiae deletion strains, locus YKL190W, strain CNB1, stronger effect = lower value 1 | S. cerevisiae deletion strains, locus YKR026C, strain gcn3, stronger effect = lower value 0.969 | S. cerevisiae deletion strains, locus YKR091W, strain srl3, stronger effect = lower value 0.959 | S. cerevisiae deletion strains, locus YLR058C, strain SHM2, stronger effect = lower value 1 | S. cerevisiae deletion strains, locus YLR102C, strain apc9, stronger effect = lower value 1.02 | S. cerevisiae deletion strains, locus YLR113W, strain HOG1, stronger effect = lower value 0.997 | S. cerevisiae deletion strains, locus YLR268W, strain sec22, stronger effect = lower value 0.982 | S. cerevisiae deletion strains, locus YLR330W, strain CHS5, stronger effect = lower value 0.992 | S. cerevisiae deletion strains, locus YLR342W, strain FKS1 (second series), stronger effect = lower value 0.916 | S. cerevisiae deletion strains, locus YLR357W, strain rsc2, stronger effect = lower value 1.04 | S. cerevisiae deletion strains, locus YLR370C, strain arc18, stronger effect = lower value 0.946 | S. cerevisiae deletion strains, locus YLR371W, strain rom2, stronger effect = lower value 1.03 | S. cerevisiae deletion strains, locus YLR384C, strain iki3, stronger effect = lower value 0.972 | S. cerevisiae deletion strains, locus YLR418C, strain cdc73, stronger effect = lower value 0.881 | S. cerevisiae deletion strains, locus YML016C, strain PPZ1, stronger effect = lower value 0.987 | S. cerevisiae deletion strains, locus YML032C, strain rad52, stronger effect = lower value 0.938 | S. cerevisiae deletion strains, locus YML124C, strain tub3, stronger effect = lower value 1.02 | S. cerevisiae deletion strains, locus YMR078C, strain ctf18, stronger effect = lower value 1.01 | S. cerevisiae deletion strains, locus YMR125W, strain sto1, stronger effect = lower value 0.962 | S. cerevisiae deletion strains, locus YMR129W, stronger effect = lower value 0.978 | S. cerevisiae deletion strains, locus YMR223W, strain ubp8, stronger effect = lower value 0.92 | S. cerevisiae deletion strains, locus YMR231W, strain pep5, stronger effect = lower value 0.971 | S. cerevisiae deletion strains, locus YMR263W, strain SAP30, stronger effect = lower value 0.927 | S. cerevisiae deletion strains, locus YMR307W, strain GAS1, stronger effect = lower value 1.21 | S. cerevisiae deletion strains, locus YNL067W, strain RPL9B, stronger effect = lower value 0.922 | S. cerevisiae deletion strains, locus YNL128W, strain TEP1, stronger effect = lower value 0.966 | S. cerevisiae deletion strains, locus YNL153C, strain GIM3, stronger effect = lower value 0.975 | S. cerevisiae deletion strains, locus YNL183C, strain NPR1, stronger effect = lower value 0.934 | S. cerevisiae deletion strains, locus YNL233W, strain BNI4, stronger effect = lower value 0.937 | S. cerevisiae deletion strains, locus YNL250W, strain rad50, stronger effect = lower value 1.02 | S. cerevisiae deletion strains, locus YNL271C, strain bni1, stronger effect = lower value 0.995 | S. cerevisiae deletion strains, locus YNL298W, strain CLA4, stronger effect = lower value 0.928 | S. cerevisiae deletion strains, locus YNL322C, strain KRE1 (second series), stronger effect = lower value 1.03 | S. cerevisiae deletion strains, locus YNL322C, strain KRE1, stronger effect = lower value 1.01 | S. cerevisiae deletion strains, locus YNR049C, strain mso1, stronger effect = lower value 0.965 | S. cerevisiae deletion strains, locus YNR052C, strain pop2, stronger effect = lower value 0.936 | S. cerevisiae deletion strains, locus YOL012C, strain htz1 1.24 | S. cerevisiae deletion strains, locus YOL147C, strain pex11, stronger effect = lower value 0.982 | S. cerevisiae deletion strains, locus YOR061W, strain CKA2, stronger effect = lower value 0.995 | S. cerevisiae deletion strains, locus YOR069W, strain VPS5, stronger effect = lower value 0.998 | S. cerevisiae deletion strains, locus YOR080W, strain dia2, stronger effect = lower value 0.967 | S. cerevisiae deletion strains, locus YOR136W, strain idh2, stronger effect = lower value 1.01 | S. cerevisiae deletion strains, locus YOR144C, strain elg1, stronger effect = lower value 1.01 | S. cerevisiae deletion strains, locus YOR184W, strain ser1, stronger effect = lower value 1.02 | S. cerevisiae deletion strains, locus YOR231W, strain MKK1, stronger effect = lower value 0.942 | S. cerevisiae deletion strains, locus YOR316C, strain cot1, stronger effect = lower value 1.02 | S. cerevisiae deletion strains, locus YPL055C, strain LGE1, stronger effect = lower value 0.934 | S. cerevisiae deletion strains, locus YPL106C, strain sse1, stronger effect = lower value 0.978 | S. cerevisiae deletion strains, locus YPL241C, strain CIN2, stronger effect = lower value 0.998 | S. cerevisiae deletion strains, locus YPL256C, strain CLN2, stronger effect = lower value 0.962 | S. cerevisiae deletion strains, locus YPR119W, strain clb2, stronger effect = lower value 1.02 | S. cerevisiae deletion strains, locus YPR141C, strain kar3, stronger effect = lower value 1.04 | S. cerevisiae deletion strains, locus YPR163C, strain tif3, stronger effect = lower value 0.952 | S. cerevisiae deletion strains, locus YPR167C, strain met16, stronger effect = lower value 1.02 | S. cerevisiae deletion strains, strain wtn01, stronger effect = lower value 0.964 | S. cerevisiae strains, strain wild type, stronger effect = lower value 0.987
active: S. cerevisiae deletion strains, locus YKL160W, strain elf1, stronger effect = lower value 0.772 | S. cerevisiae deletion strains, locus YKR001C, strain vps1, stronger effect = lower value 0.885 | S. cerevisiae deletion strains, locus YLL001W, strain dnm1, stronger effect = lower value 0.8 | S. cerevisiae deletion strains, locus YLL026W, stronger effect = lower value 0.825 | S. cerevisiae deletion strains, locus YLL041C, strain sdh2, stronger effect = lower value 0.896 | S. cerevisiae deletion strains, locus YLR027C, strain aat2, stronger effect = lower value 0.802 | S. cerevisiae deletion strains, locus YLR039C, strain RIC1, stronger effect = lower value 0.596 | S. cerevisiae deletion strains, locus YLR221C, strain rsa3, stronger effect = lower value 0.7 | S. cerevisiae deletion strains, locus YLR258W, strain gsy2, stronger effect = lower value 0.771 | S. cerevisiae deletion strains, locus YLR262C, strain YPT6 (second series), stronger effect = lower value 0.351 | S. cerevisiae deletion strains, locus YLR262C, strain YPT6, stronger effect = lower value 0.574 | S. cerevisiae deletion strains, locus YLR320W, strain mms22, stronger effect = lower value 0.429 | S. cerevisiae deletion strains, locus YLR342W, strain FKS1, stronger effect = lower value 0.861 | S. cerevisiae deletion strains, locus YML120C, strain ndi1, stronger effect = lower value 0.79 | S. cerevisiae deletion strains, locus YMR058W, strain fet3, stronger effect = lower value 0.716 | S. cerevisiae deletion strains, locus YMR205C, strain PFK2, stronger effect = lower value 0.568 | S. cerevisiae deletion strains, locus YNL071W, strain lat1, stronger effect = lower value 0.261 | S. cerevisiae deletion strains, locus YNL209W, strain ssb2, stronger effect = lower value 0.791 | S. cerevisiae deletion strains, locus YNL248C, strain rpa49, stronger effect = lower value 0.814 | S. cerevisiae deletion strains, locus YNL307C, strain MCK1, stronger effect = lower value 0.798 | S. cerevisiae deletion strains, locus YOL006C, strain TOP1, stronger effect = lower value 0.332 | S. cerevisiae deletion strains, locus YOR001W, strain rrp6, stronger effect = lower value 0.753 | S. cerevisiae deletion strains, locus YOR070C, strain gyp1, stronger effect = lower value 0.774 | S. cerevisiae deletion strains, locus YOR083W, strain WHI5, stronger effect = lower value 0.784 | S. cerevisiae deletion strains, locus YOR106W, strain vam3, stronger effect = lower value 0.563 | S. cerevisiae deletion strains, locus YOR265W, strain rbl2, stronger effect = lower value 0.903 | S. cerevisiae deletion strains, locus YOR270C, strain vph1, stronger effect = lower value 0.243 | S. cerevisiae deletion strains, locus YOR290C, strain snf2, stronger effect = lower value 0.782 | S. cerevisiae deletion strains, locus YPL051W, strain arl3, stronger effect = lower value 0.554 | S. cerevisiae deletion strains, locus YPL078C, strain atp4, stronger effect = lower value 0.741 | S. cerevisiae deletion strains, locus YPL240C, strain hsp82, stronger effect = lower value 0.849
